Reference: PubChem BioAssay (Tox21)
Values joined by “and” are separate entries in the source; they are usually repeats but may differ in a detail not shown here. Equal values may be shown once. Results filed as inconclusive are left out. Entries that show only a call come without a potency. Active and inactive are the calls of the source. The call rests on the fitted dose curve.

Assay: qHTS assay to identify small molecule agonists of the hypoxia (HIF-1) signaling pathway - cell viability counter screen (AID 1224844); further: nearly all actives have a fitted effect of over 50% in size
Details: HRE-bla ME-180 viability, CellTiter-Glo luminescence, 17 h; series mostly up to 76.8 µM
Method in brief: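 HRE-bla ME-180 cells in medium with 0.5% dialyzed FBS were preincubated 5 hrs at 37C, exposed to compounds for 17 hrs, then viability was read as CellTiter-Glo luminescence after 30 min at room temperature, in the reporter wells.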
Potency means the concentration at half of the fitted maximal effect.

| SMILES | Potency |
| --- | --- |
| CC(C)Oc1ccc2c(=O)c(-c3ccccc3)coc2c1 | inactive |
| Cc1ccc(C)c(O)c1C | inactive |
| Cc1[nH]c(=O)c(C#N)cc1-c1ccncc1 | inactive |
| c1ccncc1 | inactive |
| Cc1cccc(C(=O)O)c1 | inactive |
| CCCCC(CC)COCC1CO1 (stereo unspecified) | inactive |
| O=C(COc1ccc(Cl)cc1)N1CCN(Cc2ccc3c(c2)OCO3)CC1 | inactive |
| O=[N+]([O-])c1ccc2c(c1)Cc1ccccc1-2 | inactive |
| CC(C)OB(OC(C)C)OC(C)C | inactive |
| CC(CCC(=O)O)(c1ccc(O)cc1)c1ccc(O)cc1 | inactive |
| CCCCc1oc2ccccc2c1C(=O)c1cc(I)c(OCCN(CC)CC)c(I)c1 | 27.8 µM (active) and 21.3 µM (active) |
| CC(=O)C1(C)CC2=C(CCCC2(C)C)CC1C (stereo unspecified) | inactive |
| CCOC(=O)C(C#N)=C(c1ccccc1)c1ccccc1 | inactive |
| CC(C)(C)NC(=O)[C@H]1CC[C@H]2[C@@H]3CC[C@H]4NC(=O)C=C[C@]4(C)[C@H]3CC[C@]12C | inactive |
| C[C@]12CC[C@H]3[C@@H](CCC4=CC(=O)CC[C@@]43C)[C@@H]1CC[C@@H]2C(=O)CO | inactive |
| C=C(C)C(=O)OCCOC(=O)C(=C)C | inactive |
